Source: PubChem BioAssay
Compounds with a hit are over-represented: about 4.7% of the library has one in this group of screens.
D1 antag – human D1 dopamine receptor antagonism | P21728 | HEK293 TREx D1 cells, calcium flux, dopamine EC80; active compounds read low | activity change, negative = inhibition, % at 10 µM | actives 3.2% (n = 360,000) | AID 504652; in the data active = activity change below about -30%; note: % is set by controls: 0 for no effect and ±100 for the full control effect
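Tetracycline-induced HEK293 Trex D1 cells, force-coupled to calcium, dye-loaded; compounds added and read 180 s, then EC80 dopamine added and calcium flux tracked kinetically another 180 s.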
TRHR agonist – TRH receptor (human) agonism | activation, % at 2 µM | actives 0.18% (n = 360,000) | P34981 | TRHR cells, calcium flux fluo-8, FDSS agonist mode; note: 0% is about no effect
Target sequence (P34981 whole entry, looked up): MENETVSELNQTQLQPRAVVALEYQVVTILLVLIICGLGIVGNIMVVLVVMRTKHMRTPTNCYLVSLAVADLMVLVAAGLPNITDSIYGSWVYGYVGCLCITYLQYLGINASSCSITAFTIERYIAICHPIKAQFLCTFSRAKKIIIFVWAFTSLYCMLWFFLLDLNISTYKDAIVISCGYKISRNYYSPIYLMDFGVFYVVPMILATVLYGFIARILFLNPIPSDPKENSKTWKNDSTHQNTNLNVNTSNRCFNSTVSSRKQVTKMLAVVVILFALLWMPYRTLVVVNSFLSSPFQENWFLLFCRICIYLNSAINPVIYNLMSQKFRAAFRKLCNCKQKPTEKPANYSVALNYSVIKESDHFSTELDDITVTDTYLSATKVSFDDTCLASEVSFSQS
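Steps: seed TRHR cells overnight; add fluo-8 no-wash Ca dye, RT 30 min–1.5 h; record 10 s baseline; pin-transfer compounds; monitor fluorescence 1 cycle/s for the agonist window. Calcium increases flag candidate agonists.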
D1 PAM – potentiators of human D1 dopamine receptor; actives 0.036% (n = 360,000); potentiation, % at 10 µM; HEK293 TREx D1 cells, calcium flux, dopamine EC20 potentiation; P21728; in the data active = potentiation above about 30%; note: 0% is about no effect
TRHR PAM – TRH receptor (human) allosteric enhancement; P34981; TRHR cells, fluo-8 calcium fluorescence, EC20 TRH enhancement; enhancement, % at 2 µM; actives 0.66% (n = 360,000); in the data active = enhancement above about 30%; note: 0% is about no effect
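TRHR-expressing cells loaded with fluo-8 calcium dye were read kinetically (ex 480/em 530) during compound addition, then stimulated with an EC20 of TRH (10 nM final). Enhancement of the Gq-mediated intracellular calcium response was scored.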
D1 ag – human D1 receptor agonism | activation, % at 2 µM | P21728 | HEK293 T-REx D1 cells, calcium flux, agonist mode | actives 1% (n = 360,000) | AID 504660; note: 0% is about no effect
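Agonism was scored from calcium flux recorded over 180 s (1 read/s) after pintool compound addition, following a 10-cycle baseline. Cells were inducible force-coupled HEK293 TREx D1, plated overnight at 30 C and loaded with no-wash calcium dye.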
* marks the source's active call; other numbers are inactive results; . = no result shown. Cut-off read from the data, not from the text of the source, unless noted: active = activation above about 30%; inactive = the rest.

SMILES	D1 antag	TRHR agonist	D1 PAM	TRHR PAM	D1 ag
O=C(O)c1ccc(S(=O)(=O)N[C@H](Cc2ccc([N+](=O)[O-])cc2)C(=O)O)cc1	9	1	-3	0	2
Nn1c(SCC(=O)Nc2ccc(F)c(F)c2)nnc1C1CCCCC1	-53*	0	-6	-2	4
Cc1ccc(CSCCNC(=O)c2ccc(N(C)S(=O)(=O)c3ccccc3)cc2)cc1	-16	2	-1	-3	28
CNC(=O)c1sccc1SCc1ccc(Cl)cc1Cl	11	-1	-8	33*	2
Cc1cc(C)c2nc(Cl)c(C3NC(=O)c4ccccc4N3)cc2c1 (stereo not drawn)	-8	-1	-5	-6	0
COC(=O)CN1C(=O)CSc2ccc(S(=O)(=O)Nc3ccc(C)c(Cl)c3)cc21	6	0	-2	0	-2
Oc1ccccc1-c1nc(NCc2ccco2)c2ccccc2n1	-3	1	-2	-3	2
CCOC(=O)Cc1csc(SCC(=O)NC2CCCCC2)n1	-14	0	-3	10	1
O=C(NC1CC2CCC(C1)N2Cc1ccccc1)c1cccc(F)c1 (stereo not drawn)	-50*	0	-8	4	3
COc1ccccc1OCc1ccc(C(=O)Nc2ccc(Cl)cn2)o1	-36*	-1	-5	-8	3
CCc1ccccc1N(CC(=O)NCCc1ccccc1)C(=O)CCC(=O)Nc1ccccn1	-30*	-1	-12	-2	40*
CSc1nsc(/C=C/Nc2cccc(Cl)c2)c1C#N	-33*	2	-8	-3	7
Cn1c(=O)c([N+](=O)[O-])c(NCCc2ccccc2)c2ccccc21	17	0	2	-5	1
COc1cccc(-n2cc(C(=O)Nc3cccc(C(F)(F)F)c3)c3ccccc3c2=O)c1	14	0	-2	-1	2
Cc1ccc(C(=O)N2CCc3cc(CNC(=O)COc4ccccc4)ccc32)cc1	1	0	-2	-3	1
O=C(NCc1ccco1)c1ccc2ccccc2c1	-9	-1	1	3	1
COc1ccccc1-c1ccc(SCc2ccccc2F)nn1	-40*	0	-1	3	15
CC1CCN(S(=O)(=O)c2ccc(C(=O)N3CCCC(C(F)(F)F)C3)cc2)CC1 (stereo not drawn)	-33*	0	-1	4	8
COC(=O)C1=CNC=C(C(=O)OC)C1c1ccc(C(=O)OC)cc1	-6	9	-4	1	38*
CCCOc1ccccc1C1Oc2nc(SC)nnc2-c2ccccc2N1C(C)=O (stereo not drawn)	-6	-1	1	-1	1
Cc1ccc(Cl)cc1N1CCN(CC(=O)Nc2ccc(CN3CCCCC3)cc2)CC1	-48*	4	-8	13	54*
CCCN(CCC)CCNC(=O)c1sc2nc3n(c(=O)c2c1C)CCCCC3	-17	0	-3	-9	-1
O=C1c2ccccc2S(=O)(=O)c2cc(C(=O)N(c3ccccn3)c3ccccn3)ccc21	-24	70*	-5	40*	300*
Cc1ccc(C(=O)NN2C(=O)c3ccc(S(=O)(=O)c4ccc(C(=O)O)cc4)cc3C2=O)cc1	-43*	-1	-10	-4	2
O=C(NCCN1CCN(c2ccccc2)CC1)Nc1ccc(Cl)cc1	-32*	0	-5	7	30*
SMILES	D1 antag	TRHR agonist	D1 PAM	TRHR PAM	D1 ag
CCOC(=O)Nc1ccc2c(c1)N(C(=O)N1CCN(C)CC1)c1ccccc1S2	-64*	1	-11	-6	10
COc1ccc(CCN(C)C(=O)Cc2ccc(-c3ccccc3)cc2)cc1OC	-31*	1	-2	-3	10
COc1cc(C(=O)Nc2cnc(NC(=O)C(C)C)cc2C)cc(OC)c1OC	-47*	0	-9	0	1
COc1ccc(C2CC3(CC(C)(C)NC(SC)=N3)Oc3cc(O)cc(C)c32)cc1 (stereo not drawn)	73	0	3	7	263*
OCCOCCOc1ccccc1OCCOCCO	-86*	-1	-19	13	2
O=C(CN(C(=O)CNS(=O)(=O)c1ccc(F)cc1)c1ccccc1)NCc1ccco1	-2	-2	-1	8	8
CCC(=O)N1N=C(c2cccs2)CC1c1ccco1 (stereo not drawn)	6	-1	-8	-4	1
Cc1ccc(OCCSc2nc3ccccc3n2CC(=O)N2CCCCC2)c(C)c1	-44*	0	-3	-7	8
CCOc1ccccc1N1CCN(S(=O)(=O)CC)CC1	-3	0	9	-1	0
CCOC(=O)C1(CC2CC2)CCN(Cc2cn[nH]c2-c2cccc(F)c2)CC1	-38*	2	-7	-4	1
CCOc1ccccc1C(=O)N(Cc1ccc(C)o1)C1CCS(=O)(=O)C1 (stereo not drawn)	-10	0	-6	-3	2
COc1cccc(Cn2c(=O)n(-c3cccc(Cl)c3)c(=O)c3c4c(sc32)CN(C(C)=O)CC4)c1	-25	1	-5	4	2
Cc1onc(-c2ccccc2)c1C(=O)N/N=C/c1ccccc1OC(C)C	-31*	0	-4	-6	4
COc1ccc(Oc2ccc(/C=N/NC(=O)c3cccnc3)cc2[N+](=O)[O-])cc1	-43*	-1	-8	-26	-3
COc1ccc(C2/C(=C(/O)c3ccc(C)cc3)C(=O)C(=O)N2CCCN2CCOCC2)cc1 (stereo not drawn)	-25	0	37*	-9	0
CC(C)(C)OC(=O)NCC(=O)NNC(=O)c1cc2ccccc2[nH]1	-59*	1	2	-2	1
CCc1ccc(NC(=O)Cn2ccn(-c3ccc(C)c(C)c3)c(=O)c2=O)cc1	-11	0	-4	4	10
COc1ccc(NS(=O)(=O)c2cccc(C(=O)N(C)Cc3cccs3)c2)cc1	-25	-1	-8	5	17
COc1ccc(Cl)cc1Nc1ncnc2c1nc1n2CCCC1	-13	0	2	-5	0
Cc1ccc2c(c1)c1c(c(=O)n(-c3ccccc3C)c(=O)n1CC(=O)c1ccc(Cl)cc1)n2C	-32*	0	-2	2	4
COc1ccc(NC(=O)C2CCN(C(=O)c3sc4nc[nH]c(=O)c4c3C)CC2)cc1Cl	9	0	-3	-6	0
O=C(c1cccs1)c1cn(CCOc2ccccc2F)c2ccccc12	-11	0	-2	6	14
COc1cc2c(C(=O)NCc3ccc4c(c3)OCO4)cn(C)c(=O)c2cc1OC	-31*	1	-4	7	0
COc1ccc2c(c1)c1c(c(=O)n(Cc3ccccc3)c(=O)n1CC(=O)Nc1cc(C)cc(C)c1)n2C	2	0	0	3	1
Cc1c(Cl)cccc1NC(=O)CN1C(=O)COc2ccc(S(=O)(=O)N3CCCCCC3)cc21	24	0	-4	12	3
CS(=O)(=O)N1CCc2cc(S(=O)(=O)NCCNS(=O)(=O)c3ccc4c(c3)CCN4S(C)(=O)=O)ccc21	-27	1	-1	-3	2
CCOCCCNC(=O)c1ccc2c(=O)n(CCc3ccccc3)c(=O)[nH]c2c1	-39*	0	-1	-1	0
CCOc1ccc(N(CC(=O)NCCOc2ccc(C)cc2)S(=O)(=O)c2ccccc2)cc1	-38*	1	12	13	54*
